# Data as given in PubChem BioAssay (NCATS).
# Results filed as inconclusive are left out. Entries that show only a call come without a potency. A number with no mark means an inactive call. Calls of active or inactive are those of the source. The call rests on the fitted dose curve; in most records, active means well fitted inhibition curve with a large enough effect; inconclusive means small, poorly fitted or top-dose-only effect; inactive means flat fitted curve, though single readings scatter.
# Assays:
# PC26 = experiment: qHTS profiling for inhibitors of Plasmodium falciparum proliferation (AID 504749); settings: P. falciparum in erythrocytes, SYBR Green DNA, 72 h; series mostly up to 28.7 µM
# Outline: (§1)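 Fluorescence of SYBR Green-bound parasite DNA, read at 485/535 nm, served as the growth measure. Infected erythrocytes were cultured with compound 72 h; artemisinin (0.29 uM) and DMSO wells defined the normalization range.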
# PC49 = experiment: as above; settings: P. falciparum in erythrocytes, SYBR Green DNA, 72 h; series mostly up to 28.7 µM
# Outline: as §1
# SC27B = experiment: as above; settings: P. falciparum in erythrocytes, SYBR Green DNA, 72 h; series mostly up to 28.7 µM
# Outline: as §1
# TAB109 = experiment: as above; settings: P. falciparum in erythrocytes, SYBR Green DNA, 72 h; series mostly up to 28.7 µM
# Outline: as §1
# TAB165 = experiment: as above; settings: P. falciparum in erythrocytes, SYBR Green DNA, 72 h; series mostly up to 28.7 µM
# Outline: as §1
# HEK293 = experiment: Cytotoxic Profiling of Annotated Libraries Using Quantitative High-Throughput Screening (AID 1296008); settings: Five cell lines viability, CellTiter-Glo ATP luminescence, 48-72 h; max response: hits give low values
# Outline: (§2)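 Compounds were pin-transferred onto cells and incubated 48 or 72 hr at 37 degree Celsius, 95% humidity. CellTiter-Glo was added, plates sat 10 min at room temperature, then ATP-coupled luminescence was imaged as the viability read-out.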
# HaCat = experiment: as above; settings: Five cell lines viability, CellTiter-Glo ATP luminescence, 48-72 h; max response: hits give low values
# Outline: as §2
# TAB113 = experiment: qHTS profiling for inhibitors of Plasmodium falciparum proliferation (AID 504749); settings: P. falciparum in erythrocytes, SYBR Green DNA, 72 h; series mostly up to 28.7 µM
# Outline: as §1
# W2 = experiment: as above; settings: P. falciparum in erythrocytes, SYBR Green DNA, 72 h; series mostly up to 28.7 µM
# Outline: as §1
# Further: nearly all actives have a fitted effect of over 60% in size.
# Potency means the concentration at half of the fitted maximal effect.
Compound,Potency (PC26),Potency (PC49),Potency (SC27B),Potency (TAB109),Potency (TAB165),max response (HEK293),outcome (HaCat),Potency (TAB113),Potency (W2),Potency (HEK293),Potency (HaCat),max response (HaCat),outcome (HEK293)
Cc1cccc(C)c1NC(=O)CN1CCCC1,inactive,inactive,inactive,inactive,inactive,0.0979%,inactive,–,–,–,–,–,–
CCCCCCCCNC(C)C(O)c1ccc(SC(C)C)cc1 (stereo not drawn),849 nM (active),794 nM (active),1120 nM (active),1000 nM (active),794 nM (active),–,–,355 nM (active),169 nM (active),13300 nM (active),–,–,–
CN1CCC[C@@H]1CCO[C@](C)(c1ccccc1)c1ccc(Cl)cc1,inactive,–,inactive,–,–,–,–,inactive,13500 nM (active),15000 nM (active),26600 nM (active),–,–
FC(F)(F)C(F)(F)C(F)(F)C(F)(F)C(F)(F)C(F)(F)C(F)(F)C(F)(F)Br,inactive,inactive,inactive,inactive,inactive,0.523%,inactive,inactive,inactive,–,–,–,–
CO[C@]12C[C@@H](COC(=O)c3cncc(Br)c3)CN(C)[C@@H]1Cc1cn(C)c3cccc2c13,–,inactive,inactive,–,–,-26.4%,inactive,inactive,6750 nM (active),–,–,–,–
COc1ccc(/C=N/NC(=O)c2ccncc2)cc1OC,inactive,inactive,inactive,inactive,inactive,-3.6%,inactive,inactive,inactive,–,–,–,–
O=C(Nc1ncc([N+](=O)[O-])s1)c1cccs1,inactive,inactive,inactive,inactive,inactive,–,–,inactive,inactive,15000 nM (active),–,-23.3%,–
CCC1Nc2cc(Cl)c(S(N)(=O)=O)cc2S(=O)(=O)N1 (stereo not drawn),inactive,inactive,inactive,inactive,inactive,–,–,inactive,inactive,–,–,3.1%,inactive
CCN(CC)CCNC(=O)COc1ccc(OC)cc1,inactive,inactive,inactive,inactive,inactive,4.77%,–,inactive,–,–,–,–,–
O[C@@H](c1cc(C(F)(F)F)nc2c(C(F)(F)F)cccc12)[C@H]1CCCCN1,47.8 nM (active),–,25.1 nM (active),15.8 nM (active),31.6 nM (active),–,–,10 nM (active),–,9440 nM (active),–,–,–
Nc1ccc(S(=O)(=O)Nc2cnc3ccccc3n2)cc1,inactive,inactive,inactive,inactive,inactive,1.95%,–,inactive,inactive,–,–,-4.06%,–
Nc1nc(N)c(-c2ccccc2)s1,inactive,inactive,inactive,inactive,inactive,-1.75%,–,inactive,inactive,–,–,-10.8%,–
C#C[C@]1(O)CC[C@H]2[C@@H]3CCC4=Cc5oncc5C[C@]4(C)[C@H]3CC[C@@]21C,inactive,inactive,inactive,inactive,inactive,–,–,inactive,inactive,21100 nM (active),–,–,–
Oc1ccc(Cl)cc1Cc1cc(Cl)ccc1O,–,inactive,–,–,11200 nM (active),–,–,–,–,21100 nM (active),–,–,–
CC(=O)Nc1ccc(OC(=O)c2ccccc2OC(C)=O)cc1,inactive,inactive,inactive,inactive,inactive,–,inactive,inactive,inactive,–,–,–,inactive
CCOC(=O)[C@H](CCc1ccccc1)N[C@@H](C)C(=O)N1[C@H](C(=O)O)C[C@H]2CCCC[C@@H]21,inactive,inactive,inactive,inactive,inactive,–,–,inactive,inactive,–,–,–,–
CCC(C(=O)OCCOCCN(CC)CC)c1ccccc1 (stereo not drawn),inactive,inactive,inactive,–,inactive,-19.3%,inactive,inactive,12000 nM (active),–,–,–,–
NC(=O)C1(N2CCCCC2)CCN(CCCC(=O)c2ccc(F)cc2)CC1,inactive,inactive,inactive,–,inactive,-19.7%,inactive,–,–,–,–,–,–
CC(=O)NO,inactive,inactive,inactive,inactive,inactive,1.75%,–,inactive,inactive,–,–,-61%,–
C=C[C@H]1CN2CC[C@H]1C[C@H]2[C@H](O)c1ccnc2ccc(OC)cc12,–,–,–,–,–,–,–,–,–,–,–,-3.94%,–
NC(N)=NCc1cccc(I)c1,inactive,inactive,inactive,inactive,inactive,–,–,inactive,inactive,–,–,–,–
CN(Cc1ccc(C(C)(C)C)cc1)Cc1cccc2ccccc12,inactive,inactive,inactive,inactive,–,–,–,–,9530 nM (active),–,–,–,–
Oc1ccccc1C=NCc1ccccc1,inactive,inactive,inactive,inactive,inactive,-3.05%,–,inactive,inactive,–,–,-1.46%,–
Cc1cc2c(OCC(CNC(C)(C)C)OC(=O)c3ccccc3)cccc2[nH]1 (stereo not drawn),inactive,inactive,inactive,–,–,–,–,inactive,2130 nM (active),–,–,1.54%,inactive
